Results published in PubChem BioAssay (NCATS).
Inconclusive results are not listed. Active and inactive are the calls of the source. Calls follow the shape of the dose curve; as a rule, active = well fitted cell-killing curve with a large enough effect; inconclusive = small, poorly fitted or top-dose-only effect; inactive = flat fitted curve, though single readings scatter.

Experiment: Cell Viability - LYMP2-009 (AID 968); also: nearly all actives have a fitted effect of over 55% in size
Conditions: LYMP2-009 lymphoblastoid cell viability; series mostly up to 92.2 µM
Description: NIH Chemical Genomics Center [NCGC]
NIH Molecular Libraries Screening Centers Network [MLSCN]
National Institutes of Environmental Health Sciences [NIEHS]
National Toxicology Program [NTP]
We have developed a 1536-well cell-based assay for quantitative high throughput screening (qHTS) against a number of cell lines to determine in vitro cytotoxicity of small molecules. This particular assay uses a human lymphoblastoid cell line (LYMP2-009) purchased from Coriell Institute for Medical Research.
NCGC Assay Protocol Summary:
The CellTiter-Glo luminescent cell viability assay (Promega) is a homogeneous method to measure the number of viable cells in culture. The end point readout of this assay is based on quantitation of intracellular ATP, an indicator of metabolic activity, using the luciferase reaction. Luciferase catalyzes the oxidation of beetle Luciferin to oxyluciferin and light in the presence of ATP. The luminescent signal is proportional to amount of ATP present.
Using the CellTiter-Glo luminescent cell viability assay, the amount of cellular ATP was measured in the lymphoblastoid cell line with complete culture medium following compound treatment for 24 hours. The assay was performed in opaque white Kalypsys 1536-well plates. In the screen, tetraoctylammonium bromide was used as positive control. Library compounds were measured for their ability to cause acute toxicity in the cell line, as reflected by a decrease in intracellular ATP levels, in a concentration-dependent manner. […] AC50 values were determined from concentration-response data modeled with the standard Hill equation.
qHTS protocol for CellTiter Glo lymphoblastoid cellular assay
[Step] [Parameter] [Value] [Description]
1. Reagent; 5 uL; 2500 lymphoblastoid cells/well
2. Time; 5 hr; 37 C incubation
4. Controls; 23 nL; Tetraoctylammonium bromide 6.4pM to 92 uM
5. Time; 24 hr; 37 C incubation
6. Reagent; 5 uL; CellTiter Glo reagent
7. Time; 30 min; Room Temperature
8. Detection; Luminescence; Viewlux plate reader
Keywords: cell viability, cytotoxicity, lymphoblastoid cell line, luminescence, NTPHTS, NTPHTS_NCGC, NIEHS, DSSTox, MLSMR, MLSCN, NIH Roadmap, qHTS, NCGC

| SMILES | outcome |
| --- | --- |
| CCCCC(CC)COC(=O)c1ccc(N(C)C)cc1 (stereo not drawn) | inactive |
| CCOc1ccc(NC(C)=O)cc1 | inactive |
| NCCNc1cccc2ccccc12 | inactive |
| CCOc1ccccc1C(N)=O | inactive |
| CCCN(CCC)S(=O)(=O)c1ccc(C(=O)O)cc1 | inactive |
| COc1ccc(C(=O)c2ccccc2)c(O)c1 | inactive |
| O=C(O)c1ccc(S(=O)(=O)N(Cl)Cl)cc1 | inactive |
| OC[C@H]1O[C@@H]2O[C@H]3[C@H](O)[C@@H](O)[C@@H](O[C@H]4[C@H](O)[C@@H](O)[C@@H](O[C@H]5[C@H](O)[C@@H](O)[C@@H](O[C@H]6[C@H](O)[C@@H](O)[C@@H](O[C@H]7[C@H](O)[C@@H](O)[C@@H](O[C@H]8[C@H](O)[C@@H](O)[C@@H](O[C@H]1[C@H](O)[C@H]2O)O[C@@H]8CO)O[C@@H]7CO)O[C@@H]6CO)O[C@@H]5CO)O[C@@H]4CO)O[C@@H]3CO | inactive |
| C=C[C@H]1CN2CC[C@H]1C[C@@H]2[C@@H](O)c1ccnc2ccc(OC)cc12 | inactive |
| NC(=O)c1ccccc1O | inactive |
| COc1cc([C@H]2Oc3cc([C@H]4Oc5cc(O)cc(O)c5C(=O)[C@@H]4O)ccc3O[C@@H]2CO)ccc1O | inactive |
| C/C=C/c1ccc(O)c(OC)c1 | inactive |
| COc1ccc(C(Cl)=C(c2ccc(OC)cc2)c2ccc(OC)cc2)cc1 | inactive |
